# Measured values as given in paper PMC7826789 (International Journal of Molecular Sciences, 2021).
smiles,measurement,setting,value
O=C(Nc1n[nH]c2cc(-c3ccsc3)ccc12)C1CC1 [SB-732932],Kinases covered,CDKL2,CDKL2
Cc1cc(NC(=O)c2cccc(NC(=O)/C=C/CN(C)C)c2)ccc1Nc1nccc(-c2cccnc2)n1 [JNK-IN-7],Kinases covered,CDKL5,CDKL5
CCC(NN(C)C)=C1C(=O)Nc2ccc(C(C)=O)cc21 [BI00036838],Kinases covered,CDKL5,CDKL5
COc1cc(Nc2cnc(C#N)c(O[C@H](C)CN(C)C)n2)ncc1-c1cnn(C)c1 [CCT244747],Kinases covered,CHEK1,CHEK1
FC1=CC(C3=NC2=CC(OC)=C(OC)C=C2C(N[C@H]4[C@H]([C@](C)(O)C)CNC4)=N3)=C(O)C=C1.Cl.Cl [CCT241533],Kinases covered,CHEK2,CHEK2
CNc1nc(Nc2ccc(C(=O)N3CCOCC3)cc2OC)nc2[nH]cc(Cl)c12 [JH-II-127],Kinases covered,CHK2,CHK2
O=C(Nc1ccccc1)Nc1cccc(Oc2ccc3nccn3n2)c1 [TPKI-39],Kinases covered,CIT,CIT
CC(C)C(=O)N[C@@H]1CCN(C(=O)Nc2nc3c(s2)-c2nc(-c4ccccc4Cl)ncc2CC3)C1 [BI00047804],Kinases covered,CLK3,CLK3
same,Kinases covered,CLK4,CLK4
CCCNC(=O)c1ccc(Nc2ncc(C(F)(F)F)c(Nc3ccccc3C(C)=O)n2)c(Br)c1 [BI00801818],Kinases covered,CLK4,CLK4
